# Results: the supplement of paper PMC10382584, “Macrocyclization of linear molecules by deep learning to facilitate macrocyclic drug candidates discovery” (Nature Communications, 2023)
# Compound: Cc1cnc(Nc2ccc(OCCN3CCCC3)cc2)nc1Nc1cccc(S(=O)(=O)NC(C)(C)C)c1 [Fedratinib]
# Assay: percent of DMSO control binding (KINOMEscan); higher = weaker binding / less inhibition; extreme values may be limits of the assay
# Conditions: concentration: 100 nM
# Sequence of UniProt P54760 (P54760 whole entry): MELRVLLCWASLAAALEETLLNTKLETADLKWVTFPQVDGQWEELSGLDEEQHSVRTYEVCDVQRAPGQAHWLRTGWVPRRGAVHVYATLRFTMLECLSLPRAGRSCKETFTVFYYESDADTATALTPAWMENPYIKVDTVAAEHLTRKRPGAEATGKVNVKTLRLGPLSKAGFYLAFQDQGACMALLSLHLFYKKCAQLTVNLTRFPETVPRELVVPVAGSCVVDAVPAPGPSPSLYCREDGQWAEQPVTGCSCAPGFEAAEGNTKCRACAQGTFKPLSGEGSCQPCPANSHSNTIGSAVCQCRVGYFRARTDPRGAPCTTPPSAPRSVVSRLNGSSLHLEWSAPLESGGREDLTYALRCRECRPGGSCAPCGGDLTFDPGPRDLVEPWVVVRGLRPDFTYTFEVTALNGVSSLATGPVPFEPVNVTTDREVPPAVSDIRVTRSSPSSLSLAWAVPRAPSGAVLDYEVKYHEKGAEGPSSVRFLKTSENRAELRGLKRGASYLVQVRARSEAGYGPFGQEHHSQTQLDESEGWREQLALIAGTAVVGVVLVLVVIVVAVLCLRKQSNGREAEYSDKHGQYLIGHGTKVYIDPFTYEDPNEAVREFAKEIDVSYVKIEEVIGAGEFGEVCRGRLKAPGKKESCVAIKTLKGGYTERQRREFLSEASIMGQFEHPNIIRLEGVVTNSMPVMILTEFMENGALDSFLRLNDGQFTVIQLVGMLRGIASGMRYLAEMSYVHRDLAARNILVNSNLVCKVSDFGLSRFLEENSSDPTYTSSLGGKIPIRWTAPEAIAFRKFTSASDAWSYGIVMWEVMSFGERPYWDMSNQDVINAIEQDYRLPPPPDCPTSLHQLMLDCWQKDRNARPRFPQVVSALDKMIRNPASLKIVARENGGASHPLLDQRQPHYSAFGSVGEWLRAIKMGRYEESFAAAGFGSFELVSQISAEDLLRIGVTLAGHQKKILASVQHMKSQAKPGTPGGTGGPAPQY
# Sequence of UniProt P11802 (P11802 whole entry, looked up): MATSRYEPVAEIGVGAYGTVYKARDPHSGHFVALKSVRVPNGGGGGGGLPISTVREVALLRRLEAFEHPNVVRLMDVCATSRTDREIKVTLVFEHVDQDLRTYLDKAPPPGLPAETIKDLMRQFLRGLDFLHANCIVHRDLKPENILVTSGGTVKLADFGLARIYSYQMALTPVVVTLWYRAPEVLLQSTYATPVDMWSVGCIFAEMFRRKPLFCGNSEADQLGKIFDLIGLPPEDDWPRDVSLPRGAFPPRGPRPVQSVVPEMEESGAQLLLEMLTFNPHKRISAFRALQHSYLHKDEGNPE
# Sequence of UniProt Q96Q40 (Q96Q40 whole entry): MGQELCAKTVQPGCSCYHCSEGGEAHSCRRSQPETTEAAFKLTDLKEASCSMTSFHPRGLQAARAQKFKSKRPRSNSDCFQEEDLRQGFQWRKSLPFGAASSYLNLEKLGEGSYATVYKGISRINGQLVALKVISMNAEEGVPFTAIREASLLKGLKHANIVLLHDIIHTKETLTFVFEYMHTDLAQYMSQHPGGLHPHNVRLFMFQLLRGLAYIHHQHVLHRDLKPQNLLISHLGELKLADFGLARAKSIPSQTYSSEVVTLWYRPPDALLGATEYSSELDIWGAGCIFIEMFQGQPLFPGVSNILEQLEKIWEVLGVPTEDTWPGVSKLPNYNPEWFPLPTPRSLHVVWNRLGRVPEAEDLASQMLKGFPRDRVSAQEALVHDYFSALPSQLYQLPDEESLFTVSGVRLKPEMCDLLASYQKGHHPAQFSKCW
# Sequence of UniProt Q14164 (Q14164 whole entry): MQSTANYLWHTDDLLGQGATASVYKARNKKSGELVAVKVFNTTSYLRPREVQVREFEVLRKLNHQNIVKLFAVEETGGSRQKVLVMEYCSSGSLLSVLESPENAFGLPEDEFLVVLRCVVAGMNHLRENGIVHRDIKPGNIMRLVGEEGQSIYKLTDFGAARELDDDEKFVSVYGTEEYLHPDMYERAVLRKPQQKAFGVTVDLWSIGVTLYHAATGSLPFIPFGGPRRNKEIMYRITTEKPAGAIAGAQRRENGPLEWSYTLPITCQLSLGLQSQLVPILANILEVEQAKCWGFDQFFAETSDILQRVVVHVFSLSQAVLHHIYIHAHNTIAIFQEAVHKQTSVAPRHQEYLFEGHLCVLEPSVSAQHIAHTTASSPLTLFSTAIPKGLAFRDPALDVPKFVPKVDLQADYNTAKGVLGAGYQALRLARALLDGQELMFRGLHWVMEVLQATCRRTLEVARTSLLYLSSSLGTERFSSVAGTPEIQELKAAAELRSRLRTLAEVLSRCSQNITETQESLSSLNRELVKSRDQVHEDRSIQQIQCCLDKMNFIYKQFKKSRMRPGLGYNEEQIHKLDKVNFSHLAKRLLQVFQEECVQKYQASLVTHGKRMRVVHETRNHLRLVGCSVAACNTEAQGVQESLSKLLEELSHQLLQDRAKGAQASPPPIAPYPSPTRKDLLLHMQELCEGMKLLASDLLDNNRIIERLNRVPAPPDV
# Sequence of UniProt Q9UBF8 (Q9UBF8 whole entry, looked up): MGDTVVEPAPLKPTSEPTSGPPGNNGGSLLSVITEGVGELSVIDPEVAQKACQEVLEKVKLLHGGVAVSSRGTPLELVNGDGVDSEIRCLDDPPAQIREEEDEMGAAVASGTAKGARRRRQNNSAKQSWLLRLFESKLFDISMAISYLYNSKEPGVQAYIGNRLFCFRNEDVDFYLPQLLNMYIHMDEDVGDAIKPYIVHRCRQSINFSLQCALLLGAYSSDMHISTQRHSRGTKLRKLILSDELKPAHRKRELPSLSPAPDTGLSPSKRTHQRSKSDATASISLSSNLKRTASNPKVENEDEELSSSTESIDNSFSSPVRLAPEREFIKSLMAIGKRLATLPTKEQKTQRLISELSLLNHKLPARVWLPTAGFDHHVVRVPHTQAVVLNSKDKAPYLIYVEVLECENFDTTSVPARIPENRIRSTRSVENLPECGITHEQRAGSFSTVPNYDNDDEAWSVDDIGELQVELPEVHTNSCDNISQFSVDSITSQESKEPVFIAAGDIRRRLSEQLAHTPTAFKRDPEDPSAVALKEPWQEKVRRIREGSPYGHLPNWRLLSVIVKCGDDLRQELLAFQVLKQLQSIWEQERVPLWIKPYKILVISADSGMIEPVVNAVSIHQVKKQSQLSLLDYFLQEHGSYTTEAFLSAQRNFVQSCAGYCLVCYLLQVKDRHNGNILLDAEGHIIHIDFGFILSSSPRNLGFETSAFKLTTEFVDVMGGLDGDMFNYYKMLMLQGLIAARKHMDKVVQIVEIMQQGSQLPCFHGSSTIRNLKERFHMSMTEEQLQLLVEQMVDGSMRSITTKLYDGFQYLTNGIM
# Sequence of UniProt P08581 (P08581 whole entry Y1235D, looked up): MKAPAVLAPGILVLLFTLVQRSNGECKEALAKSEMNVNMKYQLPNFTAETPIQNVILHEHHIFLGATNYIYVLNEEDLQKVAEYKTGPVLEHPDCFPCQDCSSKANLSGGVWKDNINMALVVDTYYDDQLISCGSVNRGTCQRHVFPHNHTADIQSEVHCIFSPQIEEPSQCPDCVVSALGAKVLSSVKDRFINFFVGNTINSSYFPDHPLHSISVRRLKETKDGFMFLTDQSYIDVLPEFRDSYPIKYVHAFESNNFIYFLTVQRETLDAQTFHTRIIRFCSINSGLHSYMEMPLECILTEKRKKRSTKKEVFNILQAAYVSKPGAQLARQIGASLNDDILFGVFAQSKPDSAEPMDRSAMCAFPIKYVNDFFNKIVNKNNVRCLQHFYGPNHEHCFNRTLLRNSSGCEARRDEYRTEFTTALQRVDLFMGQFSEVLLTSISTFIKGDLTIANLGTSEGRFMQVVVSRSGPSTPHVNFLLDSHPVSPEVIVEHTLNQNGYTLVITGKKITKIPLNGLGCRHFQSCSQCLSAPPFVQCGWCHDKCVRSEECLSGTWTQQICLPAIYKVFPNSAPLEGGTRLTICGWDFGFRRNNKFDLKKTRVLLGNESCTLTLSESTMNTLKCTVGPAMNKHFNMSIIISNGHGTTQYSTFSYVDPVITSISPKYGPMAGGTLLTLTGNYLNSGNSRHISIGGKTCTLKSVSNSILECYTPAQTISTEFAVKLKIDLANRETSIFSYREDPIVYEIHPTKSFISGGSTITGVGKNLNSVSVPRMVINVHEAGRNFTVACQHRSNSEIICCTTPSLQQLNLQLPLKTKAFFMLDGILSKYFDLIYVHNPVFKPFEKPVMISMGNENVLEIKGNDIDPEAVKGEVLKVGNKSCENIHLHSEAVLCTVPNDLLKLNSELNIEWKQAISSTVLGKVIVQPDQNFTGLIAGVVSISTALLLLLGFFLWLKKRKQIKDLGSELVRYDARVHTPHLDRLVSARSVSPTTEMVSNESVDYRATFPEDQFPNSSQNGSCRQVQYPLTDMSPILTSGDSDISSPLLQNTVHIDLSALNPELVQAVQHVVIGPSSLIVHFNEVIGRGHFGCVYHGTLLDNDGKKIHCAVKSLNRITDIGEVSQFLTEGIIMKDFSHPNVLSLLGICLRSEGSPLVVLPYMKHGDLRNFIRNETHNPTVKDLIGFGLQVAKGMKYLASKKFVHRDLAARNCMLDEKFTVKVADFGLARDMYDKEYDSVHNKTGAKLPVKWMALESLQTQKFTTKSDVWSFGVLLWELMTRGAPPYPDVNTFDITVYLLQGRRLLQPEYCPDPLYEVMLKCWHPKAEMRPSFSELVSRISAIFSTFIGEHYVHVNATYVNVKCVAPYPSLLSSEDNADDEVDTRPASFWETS
# Sequence of UniProt Q16539 (Q16539 whole entry): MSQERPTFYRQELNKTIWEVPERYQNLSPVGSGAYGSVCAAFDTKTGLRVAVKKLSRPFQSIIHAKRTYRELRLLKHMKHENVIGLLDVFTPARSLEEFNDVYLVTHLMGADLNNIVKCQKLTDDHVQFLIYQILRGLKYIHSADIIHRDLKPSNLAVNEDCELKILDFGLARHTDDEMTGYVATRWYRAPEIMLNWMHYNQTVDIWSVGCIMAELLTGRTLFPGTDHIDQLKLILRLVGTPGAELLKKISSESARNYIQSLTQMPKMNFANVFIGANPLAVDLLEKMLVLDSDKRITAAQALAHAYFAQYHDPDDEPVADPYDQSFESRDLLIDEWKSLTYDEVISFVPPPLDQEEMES
row,Target,percent of DMSO control binding [%]
1,CDK4-cyclinD3 (UniProt P11802),90
2,PFTAIRE2 (UniProt Q96Q40),100
3,PIP5K1C (UniProt O60331),100
4,PIK4CB (UniProt Q9UBF8),97
5,IKK-epsilon (UniProt Q14164),57
6,MET(Y1235D) (UniProt P08581),100
7,p38-alpha (UniProt Q16539),78
8,TNNI3K (UniProt Q59H18),97
9,EPHB4 (UniProt P54760),100
